aSyn UTR act: Activators via SNCA 5'UTR binding, MLPCN; alpha-synuclein 5'UTR reporter, activators screen; activity score, % (tested at 7.5 µM), hits read low; 7.1% of 300,000 active; AID 1814, 2009; in the data active means activity score below about -60%
Hits are given with their value; i = inactive. The list is a sample of the results.

SMILES	aSyn UTR act
CC(C)CCNC(=O)c1ccccc1NC(=O)C1=CSCCO1	-119
O=C(Nc1ccc(F)cc1)Oc1ccc[nH]c1=O	-82.4
CC(Cc1cccs1)NC(=O)Nc1ccc([N+](=O)[O-])cc1 (stereo not given)	-75
COc1ccc(C2Nc3ccccc3C(=O)N2c2ccc(C)cc2)cc1COc1ccccn1 (stereo not given)	-97.4
O=C(NCCSc1ccccc1)c1cccnc1	-100
CC(=O)c1sc2nc(-c3ccco3)ccc2c1N	-81
CC(=O)c1c(C)oc2ccc(OCc3ccccc3)cc12	-71
N/C(=N\OC(=O)c1ccc([N+](=O)[O-])cc1Cl)c1ccccn1	i
Cc1ccsc1C(=O)Nc1ccc(OCc2ccccc2)cc1	-191
O=C(NC(=S)Nc1cccc([N+](=O)[O-])c1)c1ccco1	-113.1
CC(=O)N=C(N)Sc1nc2ccccc2[nH]1	-135
COC(=O)/C(C#N)=C/c1c[nH]c2ccccc12	-96.4
COc1ccc(C=Nc2cccnc2N)cc1	-67
COc1ccc(C(=O)NC(=O)Nc2ncccc2C)cc1	-139
C=CCn1c(N)c(C(=O)Nc2ccc(C)cc2)sc1=S	-149
O=C(Nc1ccc(Cl)cn1)Nc1ccccc1Cl	-87
Nc1c(C(=O)Nc2ccc(Br)cc2)sc2nc(-c3ccco3)ccc12	-171
Cn1c(=N)n(CC(=O)c2ccc(F)cc2)c2ccccc21	i
CCn1c(C)cc(/C=C2/SC(=S)NC2=O)c1C	-67
CC(C)(C)c1ccc(OCCCC(=O)Nc2ccc(S(N)(=O)=O)cc2)cc1	-146
Cc1cccc(NC(=O)c2cc(-c3cc(C)c(C)cc3O)n[nH]2)c1	-234
O=C(O)c1ccc(N=NNc2cccc([N+](=O)[O-])c2)cc1	-107
O=C(O)/C=C/C(=O)Nc1ccc2nccnc2c1	-75.4
CCN(CC)S(=O)(=O)c1ccc(N2CCOCC2)c(NC(=O)c2cc([N+](=O)[O-])ccc2Cl)c1	-164
Nc1ccc(-c2nc3ncccc3o2)c(Cl)c1	-103.8
SMILES	aSyn UTR act
Cc1ccc(C2CCN(C(=S)NC(C)(C)C)C2)cc1 (stereo not given)	-93
Oc1ccc(-c2csc(-c3ccccc3)n2)cc1O	-224
COc1ccc2cc(-c3ccon3)ccc2c1	-172
CCN1CCN(c2cc(C)c3cc(NC(=O)c4cc(OC)cc(OC)c4)ccc3n2)CC1	-98
CSc1nnc(-c2cc(-c3ccc(C)cc3)nc3ccccc23)o1	i
Brc1ccc(-c2csc(NC3=NCCCCC3)n2)cc1	-138
Cc1c(C(=O)Nc2nc3ccccc3[nH]2)oc2c(Cl)cccc12	-136
CSc1nc(-c2ccccc2)nc(NC(C)=O)c1C(C)=O	-62.5
COC(=O)c1nn(-c2ccc3c(c2)OCO3)cc1O	-86
COc1ccc(N2C(=O)C(=O)/C(=C(/O)c3ccc(C)cc3)C2c2cccnc2)cc1 (stereo not given)	-61.9
O=C(NNC(=O)c1cc2ccccc2cc1O)c1cccs1	-193
CCCCCCCCSc1nnc(-c2ccc(OC)cc2)o1	i
Brc1ccccc1/C=N/Nc1ccccn1	-130.8
CCN1CCC2(CC1)Oc1c(OC)cccc1C1CC(c3cccnc3)=NN12 (stereo not given)	-128
COc1cc(C(=O)N2CCN(c3cccc(C)c3C)CC2)cc(OC)c1OC	i
Cc1cc(C(=O)CSc2nnnn2-c2ccccc2)c(C)n1-c1ccc2c(c1)OCO2	-91
C=CCNC(=O)Cn1nnc(-c2ccc(-c3ccc(OC)cc3)cc2)n1	-129
C#CCN1C(=O)S/C(=C/c2cc(C)n(CC)c2C)C1=O	-193
COc1ccccc1NC(=O)c1ccc(-c2ccccc2F)o1	-145
O=C(Nc1nnc(CCc2ccccc2)s1)c1ccccc1	-90.8
CCc1ccc2nc(NC(=O)CCCc3cccs3)sc2c1	-81.2
C/C(=N\NC(=O)c1c(C)nc2ccccn12)c1ccc(C(C)(C)C)cc1	-98.0
Cc1ccc(Nc2ncnc3nc[nH]c23)cc1Cl	-146.5
O=C(NCCSc1ccccc1)c1ccc(CN2CCOCC2)cc1	-126.2
COc1ccc(NC(=O)c2cccc(F)c2)cc1Cl	-205.6
SMILES	aSyn UTR act
CC(=O)Nc1cccc(N/C=C(\C=O)c2nc3ccccc3o2)c1	-102
CCC(C)OC(=O)n1ccc(C(=O)Nc2nccs2)n1 (stereo not given)	-69
N/C(=N/OC(=O)c1ccccc1Cl)c1ncc([N+](=O)[O-])s1	-80
COc1ccc(CC(=O)Nc2ccc(-c3cn4ccccc4n3)cc2)cc1	-124
O=C(NC(=S)Nc1cccc(F)c1)c1cccc([N+](=O)[O-])c1	-109
O=c1oc2ccccc2cc1-c1nnc(NCc2ccco2)s1	-131.4
COc1cccc(C(=O)Nc2ccc(C(F)(F)F)n(C)c2=O)c1	-71
C#CCOc1ccc(C2C3=C(COC3=O)Nc3cc4c(cc32)OCO4)cc1OC (stereo not given)	i
O=C(/C=C/c1ccccc1)c1ccc2c3c(cccc13)CC2	-87
CSc1ncccc1C(=O)OCC(=O)c1cc(C)n(CC2CCCO2)c1C (stereo not given)	-69
COc1cc(/C(C)=N/NC(=O)CSc2nncn2C)ccc1OCc1ccccc1Cl	-83.0
CC(C)c1ccc(NC(=S)NNC(=O)c2cccs2)cc1	-95.3
c1ccc2cc(Sc3ncnc4c3oc3ccccc34)ccc2c1	-70.6
COc1ccc(/C=N/NC(=O)c2nc(-c3ccccc3)n(-c3ccccc3)n2)c(O)c1	i
CNc1ccccc1C(=O)OCC(=O)c1ccccc1	-71
CN(C)CCCNc1cc(-c2ccccc2)nc2cc(-c3cccc(F)c3)nn12	-62
Cc1cc(C)c2sc(NC(=O)c3ccc([N+](=O)[O-])o3)nc2c1	-110
COc1ccccc1NS(=O)(=O)c1ccc(-c2cc(C)no2)s1	-101.8
O=C(Nc1ccc(N2CCOCC2)nc1)c1ccc(Cl)cc1	-72.9
O=C(Nc1cccc(S(=O)(=O)N2CCCCCC2)c1)c1ccc2ccccc2n1	-89
Fc1cccc(Cl)c1Cn1nnc(-c2ccc3c(c2)OCO3)n1	-97
CCOc1ccc2nc(N3CCC(C(=O)N4CCN(c5ncccn5)CC4)CC3)sc2c1	-75
CCn1c(/C=C/c2ccccc2)nc2ccccc21	-157.0
Cc1cccc(Nc2nnc(SC/C(O)=C(\C#N)c3nc4ccccc4[nH]3)s2)c1C	-63
C=CCN(C(=O)c1oc2c(Cl)cc(C)cc2c1C)C1CCS(=O)(=O)C1 (stereo not given)	-71
SMILES	aSyn UTR act
c1ccc(Cn2nnc(-c3ccccc3)n2)cc1	-62
Cc1c(Cl)ccc2c(C(=O)NC(C)c3ccncc3)cc(-c3ccncc3)nc12 (stereo not given)	-67.3
Cc1cc(-c2ccc(Cl)s2)n[nH]1	-79.6
Cc1ccc(C)c(OCC(=O)O/N=C(\N)c2ccccn2)c1	-131
Cc1ccc2nc(-c3ccc(NC(=O)COCC(=O)O)cc3)sc2c1	-96.0
Cc1ccc(Nc2ccc(S(=O)(=O)N3CCOCC3)cc2[N+](=O)[O-])c(C)c1	-62
CCOC(=O)C1CCN(c2ccc(-c3cccs3)nn2)CC1	-212
CC1CCN(C(=O)COC(=O)c2ccc3c(c2)OCO3)CC1	-118
Cc1csc(NC(=O)CSc2nnc(-c3ccoc3C)o2)n1	-111
Cc1ccc(C(=O)c2cccc(N)c2)cc1C	i
COc1ccc(-c2nnc(SCC(=O)Nc3cc(F)ccc3C)o2)cc1	-161
Clc1ccc(OCc2cn3cccnc3n2)c2ncccc12	-64
O=c1oc2ccccc2n1CSc1nc2ccccc2s1	-99
CCOC(=O)c1sc(-c2ccc(F)cc2)cc1N	-142.5
COc1ccccc1/C=N/NC(=O)c1nnn(-c2nonc2N)c1-c1cccs1	-80.1
CCCCCCCCC/C(=N\O)c1ccccn1	-74.7
C#CCn1c(=NC(=O)c2cccs2)sc2cccc(OC)c21	-97.4
COc1cccc(C2=NO[C@@H]3C(=O)N(c4ccc5c(c4)OCCO5)C(=O)[C@H]23)c1OC	-80.8
O=C(c1cc2c(s1)-c1ccccc1OC2)N1CCc2ccccc2C1	-89
O=C(O)c1cc(NN=C2CCN(Cc3ccccc3)CC2)ccc1Cl	-202

Assay outcomes: PubChem BioAssay, Broad Institute
